Activity calls are given as the source filed them. Calls come from the whole dose curve; as a rule, active = well fitted curve in the direction sought with a large enough effect; inactive = no such curve, though single readings can be large or run the other way.
biological target: D(2) dopamine receptor (Homo sapiens) (UniProt P14416); assay: HTS Assay for Allosteric Antagonists of the Human D2 Dopamine Receptor: Hit Validation in primary assay; details: HEK293 TREx D2, calcium flux, dopamine EC80 antagonism; series mostly up to 41.8 µM; activity change, negative = inhibition: at the top concentration
Sequence (P14416 whole entry, looked up): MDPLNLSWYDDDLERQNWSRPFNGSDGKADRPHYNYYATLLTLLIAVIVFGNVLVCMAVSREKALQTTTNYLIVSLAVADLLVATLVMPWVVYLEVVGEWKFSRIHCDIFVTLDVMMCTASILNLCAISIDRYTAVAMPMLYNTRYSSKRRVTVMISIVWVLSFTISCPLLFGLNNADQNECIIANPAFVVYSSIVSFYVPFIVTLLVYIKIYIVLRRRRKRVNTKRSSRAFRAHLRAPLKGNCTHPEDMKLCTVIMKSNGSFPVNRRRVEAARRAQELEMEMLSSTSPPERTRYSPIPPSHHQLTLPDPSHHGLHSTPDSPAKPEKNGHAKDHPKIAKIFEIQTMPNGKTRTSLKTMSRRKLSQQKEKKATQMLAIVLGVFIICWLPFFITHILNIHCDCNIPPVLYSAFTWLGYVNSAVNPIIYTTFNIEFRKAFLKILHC
Source text: Dopamine receptors (DARs) are involved in the etiology and/or therapy of a number of neuropsychiatric and endocrine disorders. For instance, all receptor-based antiparkinsonian drugs work via stimulating the D2 DAR subtype whereas all FDA-approved antipsychotic agents are antagonists of this receptor. […] There are three different types of allosteric modulators that we are seeking, two of which will stimulate or augment receptor signaling, allosteric agonists and potentiators, while the third, allosteric antagonists, will attenuate receptor signaling. The present primary screening assay measures compound antagonism after an EC80 addition of dopamine by tracking calcium flux in a […], inducible Hek293 Trex D2 cell line. NIH Chemical Genomics Center [NCGC] NIH Molecular Libraries Probe Centers Network [MLPCN] MLPCN Grant: NS064831 Assay Submitter (PI): David Sibley
Freshly passaged cells are plated in 1536 well black, clear bottom plates at a density of 4000 cells/well in 3 ul of complete media containing 1x tetracycline inducer. After an overnight incubation at 30 C in 5% CO2, cells are loaded with 2 ul of the no wash Calcium Assay Kit (ABD Bioquest) and incubated at room temperature for 30 to 90 minutes before it's read.

Activity change, negative = inhibition, inactive:
CC(C)(C)NCC(O)c1cc(O)cc(O)c1 (configuration not stated) 20.4%
CC1=CC(=O)c2ccccc2C1=O 28%
CC(=O)OC1CC2C(C)(C)C(O)CC(O)[C@@]2(C)C2CC[C@@]3(C)C(=CC(=O)OC3c3ccoc3)[C@]12C (some centres not stated) 15.4%
CCCCNc1ccc(C(=O)OCCN(C)C)cc1 7.23%
COc1ccc2cc3[n+](cc2c1OC)CCc1cc2c(cc1-3)OCO2 40.3%
CC(CCC(=O)O)C1CCC2C3CC[C@H]4CC(O)CC[C@@]4(C)C3CC[C@@]12C (some centres not stated) 2.2%
NCC1O[C@@H](OC2C(N)C[C@H](N)[C@@H](O[C@H]3OC(CO)C(O)C(N)C3O)C2O)C(N)C(O)C1O (some centres not stated) 40.9%
CCCCCCCCCCCC1=C(O)C(=O)C=C(O)C1=O 42.8%
CC1OC(OC2C(CO)OC(OC3C(CO)OC(O)C(O)C3O)C(O)C2O)C(O)C(O)C1NC1C=C(CO)C(O)C(O)C1O (configuration not stated) -16.7%
O=C(O)c1cc(=O)c2ccccc2[nH]1 -4.72%
COc1cc(OC)c2ccc(=O)oc2c1 27%
NS(=O)(=O)c1cc(C2(O)NC(=O)c3ccccc32)ccc1Cl (configuration not stated) 27.7%
CC(C)c1c(O)ccc2c1CCC1[C@@](C)(C=O)CCC[C@@]21C (some centres not stated) 35.8%
COc1ccc(-c2c(O)c3c(OC)c4c(cc3oc2=O)OC(C)(C)C=C4)cc1 34.9%
O=C(OCc1ccccc1)c1ccccc1 18.9%
C[C@]12CCC3c4ccc(OS(=O)(=O)O)cc4CCC3C1CCC2=O (some centres not stated) 28.3%
Cc1cc(C)nc(NS(=O)(=O)c2ccc(N)cc2)n1 15.7%
